In article PMC7862700, “An all-to-all approach to the identification of sequence-specific readers for epigenetic DNA modifications on cytosine”:

Experiments:
Test in all cases: DAPPL (digital affinity profiling via proximity ligation, sequencing); 10 mM Tris-HCl pH 7.5, 50 mM NaCl, 1 mM DTT, 4% glycerol, room temperature, 30 min; GST-TFs on glutathione beads, 16-mer random dsDNA library, 0.1% formaldehyde crosslink after washing; high values mean tight binding
Details in all cases: protein: recombinant; tags: N-terminal GST; dsDNA, one strand shown
FLI1 = target: T1, FLI1 (Homo sapiens, UniProt Q01543 1-452)
T1 sequence: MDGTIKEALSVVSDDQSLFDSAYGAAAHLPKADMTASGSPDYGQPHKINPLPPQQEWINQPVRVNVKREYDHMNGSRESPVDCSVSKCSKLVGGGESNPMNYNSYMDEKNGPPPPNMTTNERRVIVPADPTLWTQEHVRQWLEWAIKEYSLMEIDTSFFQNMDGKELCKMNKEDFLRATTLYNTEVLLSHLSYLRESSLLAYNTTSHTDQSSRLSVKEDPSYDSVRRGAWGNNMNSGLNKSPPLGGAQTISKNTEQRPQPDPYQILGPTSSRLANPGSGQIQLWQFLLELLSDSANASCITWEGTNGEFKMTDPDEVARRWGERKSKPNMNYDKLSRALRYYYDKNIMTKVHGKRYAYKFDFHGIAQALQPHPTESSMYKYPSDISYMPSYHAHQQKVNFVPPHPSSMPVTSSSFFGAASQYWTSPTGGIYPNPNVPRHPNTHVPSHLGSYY
Method in brief: (§1)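 Human transcription factors were made in yeast as GST fusions, captured on glutathione beads and barcoded with DNA. With a tag-only sample included, the pool was incubated with 200 nmole of a random double-stranded 16-mer DNA library in Tris/NaCl/DTT/glycerol buffer at room temperature for 30 min, then crosslinked with 0.1% formaldehyde after washing, ligated by proximity, amplified and sequenced. For binding signal, each hexamer's read frequency for a factor is divided by its frequency for the tag-only sample.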

ELK1 = target: T2, ELK1 (Homo sapiens, UniProt P19419 1-428)
T2 sequence: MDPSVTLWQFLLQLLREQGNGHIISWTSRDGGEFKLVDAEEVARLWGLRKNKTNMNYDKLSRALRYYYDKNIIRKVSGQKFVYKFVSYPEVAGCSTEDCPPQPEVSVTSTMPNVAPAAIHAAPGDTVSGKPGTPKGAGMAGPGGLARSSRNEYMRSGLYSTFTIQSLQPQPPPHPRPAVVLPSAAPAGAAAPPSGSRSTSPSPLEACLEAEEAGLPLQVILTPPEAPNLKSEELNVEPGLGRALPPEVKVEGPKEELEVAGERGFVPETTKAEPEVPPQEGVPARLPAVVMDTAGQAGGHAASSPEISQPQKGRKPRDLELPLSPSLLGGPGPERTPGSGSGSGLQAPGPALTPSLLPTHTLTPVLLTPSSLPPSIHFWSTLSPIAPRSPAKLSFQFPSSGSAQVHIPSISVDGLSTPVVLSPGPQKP
Method in brief: as §1

ELF1 = ELF1 (Homo sapiens, UniProt P32519 1-619)
ELF1, sequence (P32519 whole entry): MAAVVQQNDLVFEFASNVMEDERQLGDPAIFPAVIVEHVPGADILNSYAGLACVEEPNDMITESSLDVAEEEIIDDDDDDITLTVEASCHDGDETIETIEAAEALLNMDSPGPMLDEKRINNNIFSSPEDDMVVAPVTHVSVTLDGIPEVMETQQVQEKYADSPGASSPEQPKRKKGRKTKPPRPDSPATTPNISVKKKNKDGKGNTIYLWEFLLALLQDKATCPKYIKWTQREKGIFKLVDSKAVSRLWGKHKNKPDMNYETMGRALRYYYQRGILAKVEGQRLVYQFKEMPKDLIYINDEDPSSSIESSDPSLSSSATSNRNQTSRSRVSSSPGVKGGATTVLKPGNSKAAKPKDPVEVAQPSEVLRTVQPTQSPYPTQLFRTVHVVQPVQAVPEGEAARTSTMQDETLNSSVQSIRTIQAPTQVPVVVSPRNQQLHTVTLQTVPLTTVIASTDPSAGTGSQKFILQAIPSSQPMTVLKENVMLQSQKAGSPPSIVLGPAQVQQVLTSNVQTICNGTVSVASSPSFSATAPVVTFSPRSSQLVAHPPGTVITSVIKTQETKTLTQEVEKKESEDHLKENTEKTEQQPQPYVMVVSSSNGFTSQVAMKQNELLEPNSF
Method in brief: as §1

ELK3 = target: T3, ELK3 (Homo sapiens, UniProt P41970 1-407)
T3 sequence: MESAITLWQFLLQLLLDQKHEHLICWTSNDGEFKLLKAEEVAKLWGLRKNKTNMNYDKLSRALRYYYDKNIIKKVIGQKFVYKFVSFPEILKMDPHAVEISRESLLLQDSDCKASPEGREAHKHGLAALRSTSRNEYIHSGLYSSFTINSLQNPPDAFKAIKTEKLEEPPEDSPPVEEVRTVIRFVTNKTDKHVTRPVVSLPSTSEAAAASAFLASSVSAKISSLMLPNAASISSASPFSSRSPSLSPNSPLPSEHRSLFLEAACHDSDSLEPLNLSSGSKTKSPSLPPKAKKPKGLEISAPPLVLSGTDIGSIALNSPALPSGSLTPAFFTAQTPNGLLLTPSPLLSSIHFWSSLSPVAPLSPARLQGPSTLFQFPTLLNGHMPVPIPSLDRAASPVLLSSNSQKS
Method in brief: as §1

ELK4 = target: T4, ELK4 (Homo sapiens, UniProt P28324-2 1-405)
T4 sequence: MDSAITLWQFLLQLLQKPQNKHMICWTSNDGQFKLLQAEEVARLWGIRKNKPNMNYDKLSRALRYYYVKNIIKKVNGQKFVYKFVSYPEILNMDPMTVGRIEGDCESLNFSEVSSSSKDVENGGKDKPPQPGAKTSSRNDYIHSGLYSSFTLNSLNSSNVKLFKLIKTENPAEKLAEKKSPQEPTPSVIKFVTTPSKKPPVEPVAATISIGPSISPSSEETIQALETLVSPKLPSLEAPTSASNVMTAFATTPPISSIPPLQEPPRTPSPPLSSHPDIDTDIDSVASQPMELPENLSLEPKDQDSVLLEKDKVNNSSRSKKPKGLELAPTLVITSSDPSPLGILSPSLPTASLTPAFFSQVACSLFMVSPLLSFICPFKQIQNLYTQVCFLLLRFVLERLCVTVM
Method in brief: as §1

ETV2 = target: T5, ETV2 (Homo sapiens, UniProt O00321 1-342)
T5 sequence: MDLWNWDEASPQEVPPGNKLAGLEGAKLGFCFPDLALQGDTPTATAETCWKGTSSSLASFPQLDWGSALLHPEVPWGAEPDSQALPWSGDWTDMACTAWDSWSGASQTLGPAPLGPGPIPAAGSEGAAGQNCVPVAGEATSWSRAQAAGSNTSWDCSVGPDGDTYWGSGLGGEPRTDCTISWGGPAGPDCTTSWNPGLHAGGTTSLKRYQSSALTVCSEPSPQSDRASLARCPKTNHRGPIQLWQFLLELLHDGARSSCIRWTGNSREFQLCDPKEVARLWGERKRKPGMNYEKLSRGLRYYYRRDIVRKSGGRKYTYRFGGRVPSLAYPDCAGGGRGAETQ
Method in brief: as §1

ETV3L = target: T6, ETV3L (Homo sapiens, UniProt Q6ZN32 1-361)
T6 sequence: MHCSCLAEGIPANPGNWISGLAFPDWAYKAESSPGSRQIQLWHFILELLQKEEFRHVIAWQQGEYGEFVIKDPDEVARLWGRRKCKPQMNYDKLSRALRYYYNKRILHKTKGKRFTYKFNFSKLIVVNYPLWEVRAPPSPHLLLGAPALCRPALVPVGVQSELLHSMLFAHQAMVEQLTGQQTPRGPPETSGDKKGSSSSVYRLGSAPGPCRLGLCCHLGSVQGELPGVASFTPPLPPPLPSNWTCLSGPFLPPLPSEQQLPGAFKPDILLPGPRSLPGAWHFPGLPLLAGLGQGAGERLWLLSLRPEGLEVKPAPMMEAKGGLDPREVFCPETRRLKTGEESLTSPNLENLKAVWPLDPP
Method in brief: as §1

ETS2 = target: T7, ETS2 (Homo sapiens, UniProt P15036 1-469)
T7 sequence: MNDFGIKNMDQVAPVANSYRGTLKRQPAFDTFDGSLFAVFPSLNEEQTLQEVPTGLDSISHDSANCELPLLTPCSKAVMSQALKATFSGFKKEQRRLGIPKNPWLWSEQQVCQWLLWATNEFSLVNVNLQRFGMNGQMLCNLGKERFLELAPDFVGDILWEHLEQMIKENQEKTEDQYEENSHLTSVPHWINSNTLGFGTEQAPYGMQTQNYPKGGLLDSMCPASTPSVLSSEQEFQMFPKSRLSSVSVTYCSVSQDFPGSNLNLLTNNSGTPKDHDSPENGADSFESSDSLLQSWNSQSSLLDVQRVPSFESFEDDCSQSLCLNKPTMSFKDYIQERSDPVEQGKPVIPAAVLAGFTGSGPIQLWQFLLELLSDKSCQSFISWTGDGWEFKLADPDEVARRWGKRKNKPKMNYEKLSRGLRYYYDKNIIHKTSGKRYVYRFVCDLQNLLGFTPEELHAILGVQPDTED
Method in brief: as §1

ETV7 = target: T8, ETV7 (Homo sapiens, UniProt Q9Y603 1-341)
T8 sequence: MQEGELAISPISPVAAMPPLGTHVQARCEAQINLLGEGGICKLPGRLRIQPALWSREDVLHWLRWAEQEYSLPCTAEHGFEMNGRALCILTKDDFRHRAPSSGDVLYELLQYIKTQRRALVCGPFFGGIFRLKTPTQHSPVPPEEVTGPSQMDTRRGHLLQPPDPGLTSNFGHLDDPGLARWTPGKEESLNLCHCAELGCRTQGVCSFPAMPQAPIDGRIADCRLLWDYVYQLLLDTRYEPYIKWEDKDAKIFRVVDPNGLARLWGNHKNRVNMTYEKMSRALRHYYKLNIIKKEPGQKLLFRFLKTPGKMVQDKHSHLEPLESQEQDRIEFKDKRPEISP
Method in brief: as §1

ETV3 = target: T9, ETV3 (Homo sapiens, UniProt P41162-2 1-143)
T9 sequence: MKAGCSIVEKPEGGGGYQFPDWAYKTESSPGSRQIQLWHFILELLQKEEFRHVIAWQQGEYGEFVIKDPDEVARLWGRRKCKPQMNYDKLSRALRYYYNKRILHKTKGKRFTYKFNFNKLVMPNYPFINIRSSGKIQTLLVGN
Method in brief: as §1

ETV6 = ETV6 (Homo sapiens, UniProt P41212 1-452)
ETV6, sequence (P41212 whole entry): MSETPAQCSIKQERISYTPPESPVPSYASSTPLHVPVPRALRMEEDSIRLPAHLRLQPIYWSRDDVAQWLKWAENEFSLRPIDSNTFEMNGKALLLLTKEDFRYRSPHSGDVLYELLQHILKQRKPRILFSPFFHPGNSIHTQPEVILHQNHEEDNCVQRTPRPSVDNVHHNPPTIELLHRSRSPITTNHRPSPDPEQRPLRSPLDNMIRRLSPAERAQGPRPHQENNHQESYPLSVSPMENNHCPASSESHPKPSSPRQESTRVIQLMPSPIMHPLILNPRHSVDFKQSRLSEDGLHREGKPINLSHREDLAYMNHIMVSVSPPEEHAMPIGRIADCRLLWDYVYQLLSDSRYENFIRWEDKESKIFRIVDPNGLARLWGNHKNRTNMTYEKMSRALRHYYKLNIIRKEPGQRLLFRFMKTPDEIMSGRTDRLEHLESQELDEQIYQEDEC
Method in brief: as §1

GABPA = target: T10, GABPA (Homo sapiens, UniProt Q06546 1-454)
T10 sequence: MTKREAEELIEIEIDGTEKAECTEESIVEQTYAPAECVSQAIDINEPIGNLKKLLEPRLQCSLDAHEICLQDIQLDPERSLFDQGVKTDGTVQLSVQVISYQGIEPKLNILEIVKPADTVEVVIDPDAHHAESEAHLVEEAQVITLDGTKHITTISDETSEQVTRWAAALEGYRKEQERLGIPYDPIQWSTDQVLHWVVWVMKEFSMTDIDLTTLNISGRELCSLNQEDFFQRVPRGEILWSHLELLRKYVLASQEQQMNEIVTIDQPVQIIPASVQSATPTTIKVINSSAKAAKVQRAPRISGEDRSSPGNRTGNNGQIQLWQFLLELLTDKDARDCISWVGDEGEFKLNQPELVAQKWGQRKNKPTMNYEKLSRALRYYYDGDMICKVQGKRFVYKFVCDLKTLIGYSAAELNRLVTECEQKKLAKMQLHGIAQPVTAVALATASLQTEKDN
Method in brief: as §1

ERF = target: T11, ERF (Homo sapiens, UniProt P50548 1-548)
T11 sequence: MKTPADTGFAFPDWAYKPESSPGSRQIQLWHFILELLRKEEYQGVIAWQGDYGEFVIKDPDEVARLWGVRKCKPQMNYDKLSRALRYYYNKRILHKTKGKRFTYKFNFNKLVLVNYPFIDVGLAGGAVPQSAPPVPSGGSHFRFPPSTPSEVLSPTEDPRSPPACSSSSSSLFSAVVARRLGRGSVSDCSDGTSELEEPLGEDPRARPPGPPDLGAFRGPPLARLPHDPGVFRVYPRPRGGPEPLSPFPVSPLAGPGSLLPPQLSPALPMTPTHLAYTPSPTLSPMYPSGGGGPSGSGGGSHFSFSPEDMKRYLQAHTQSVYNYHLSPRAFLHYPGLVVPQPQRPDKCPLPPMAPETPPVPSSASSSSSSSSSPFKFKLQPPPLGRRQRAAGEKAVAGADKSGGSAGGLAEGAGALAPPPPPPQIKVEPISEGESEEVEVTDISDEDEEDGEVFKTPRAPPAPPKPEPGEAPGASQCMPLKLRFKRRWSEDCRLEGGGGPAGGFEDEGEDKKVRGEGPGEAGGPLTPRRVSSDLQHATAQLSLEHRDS
Method in brief: as §1

Sequence	binding signal (FLI1)	binding signal (ELK1)	binding signal (ELF1)	binding signal (ELK3)	binding signal (ELK4)	binding signal (ETV2)	binding signal (ETV3L)	binding signal (ETS2)	binding signal (ETV7)	binding signal (ETV3)	binding signal (ETV6)	binding signal (GABPA)	binding signal (ERF)
GACACT	1.01 fold enrichment (6-mer frequency, TF over GST control)	1.02 fold enrichment (6-mer frequency, TF over GST control)	1.03 fold enrichment (6-mer frequency, TF over GST control)	1.06 fold enrichment (6-mer frequency, TF over GST control)	1.05 fold enrichment (6-mer frequency, TF over GST control)	1.1 fold enrichment (6-mer frequency, TF over GST control)	1.08 fold enrichment (6-mer frequency, TF over GST control)	1.05 fold enrichment (6-mer frequency, TF over GST control)	1.04 fold enrichment (6-mer frequency, TF over GST control)	1.03 fold enrichment (6-mer frequency, TF over GST control)	1.13 fold enrichment (6-mer frequency, TF over GST control)		
ACAAAG	1.04 fold enrichment (6-mer frequency, TF over GST control)		1.02 fold enrichment (6-mer frequency, TF over GST control)	1.04 fold enrichment (6-mer frequency, TF over GST control)				1.01 fold enrichment (6-mer frequency, TF over GST control)	1.01 fold enrichment (6-mer frequency, TF over GST control)			1.03 fold enrichment (6-mer frequency, TF over GST control)	1.01 fold enrichment (6-mer frequency, TF over GST control)
